ClpP mod = qHTS Assay for Activators of ClpP; ATP-dependent Clp protease proteolytic subunit (Bacillus subtilis (strain 168)), P80244; purified B. subtilis ClpP, FRET peptide cleavage, 20 min; Potency, µM (highest dose often 57.5 µM); 1.9% of 340,000 active; AID 651965, 2013; active = well fitted falling curve with a large enough effect; inconclusive = small, poorly fitted or top-dose-only effect; inactive = no such curve, though single readings can be large or run the other way; also: the source files actives as falling curves though it sought activators and does not explain the sign; nearly all actives have a fitted effect of over 65% in size
Target sequence (P80244 whole entry, looked up): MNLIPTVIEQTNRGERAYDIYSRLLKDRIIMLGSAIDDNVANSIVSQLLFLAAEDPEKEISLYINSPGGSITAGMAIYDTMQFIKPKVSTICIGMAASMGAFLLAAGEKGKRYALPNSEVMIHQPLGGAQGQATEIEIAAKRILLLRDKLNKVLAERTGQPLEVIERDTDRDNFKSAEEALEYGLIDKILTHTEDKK
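FRET quenching reversal measured ClpP activation: 10 microg/mL B. subtilis ClpP at pH 8 with the FRET-FV decapeptide, read at 430 nm after 320 nm excitation. The 20-min minus 0-min signal was scaled between DMSO/no-enzyme wells and ADEP (5.8 microM final).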
PKM2 activator = activators of human pyruvate kinase M2. purified PKM2, Kinase-Glo ATP luminescence, activation; response scale: 0% is enzyme alone, no compound. 0.34% of 260,000 active. P14618. Potency, µM (titrated, usually from 57.5 µM), usual class: activators. AID 1631; also: nearly all actives have a fitted effect of over 55% in size
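ATP formation by purified human PK-M2, quantified via coupled luciferase luminescence after 1 h at room temperature with 0.1 mM ADP and 0.5 mM PEP final.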
IL-2 act = activators of IL-2; 0.065% of 360,000 active; IL-2 activation reporter assay, cell-based qHTS; stimulated with anti-CD3/CD4/CD28 beads; in transgenic mouse T cells; activation, % (series mostly up to about 46 µM); in the data active = activation above about 50%; inconclusive = mostly about 30% to 49%
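Unstimulated transgenic mouse T cells preincubated 60 min with compound, then stimulated with anti-CD3/anti-CD4-coated beads plus anti-CD28 for 18 h at 37 degrees C. IL-2 response read as EGFP and DsRed fluorescence by plate cytometry.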
NPSR antag = blocks cAMP signaling of the human neuropeptide S receptor | CHO-NPSR cells, cAMP TR-FRET, antagonist mode | Potency, µM (top dose mostly 38.3 µM), actives largely listed as inhibitors | 1% of 220,000 active; also: nearly all actives have a fitted effect of over 50% in size
Target sequence (Q6W5P4 whole entry, looked up): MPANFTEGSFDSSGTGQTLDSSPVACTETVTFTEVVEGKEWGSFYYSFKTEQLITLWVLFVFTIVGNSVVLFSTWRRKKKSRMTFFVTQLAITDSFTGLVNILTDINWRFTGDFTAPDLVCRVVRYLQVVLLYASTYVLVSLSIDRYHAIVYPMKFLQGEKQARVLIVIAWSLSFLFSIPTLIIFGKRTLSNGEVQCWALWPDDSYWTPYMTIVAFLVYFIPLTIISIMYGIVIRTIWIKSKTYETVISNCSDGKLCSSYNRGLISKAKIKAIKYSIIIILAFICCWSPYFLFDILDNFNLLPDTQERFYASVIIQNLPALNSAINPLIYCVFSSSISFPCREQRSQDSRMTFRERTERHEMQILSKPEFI
Of the large screens only hits and unclear results are named; the others gave an inactive call. In the library only some 2% were active in any assay of this set; here they are far more common. Unless noted, calls follow the shape of the dose curve; as a rule, active = well fitted curve in the direction sought with a large enough effect; inconclusive = small, poorly fitted or top-dose-only effect, or another doubt; inactive = no such curve, though single readings can be large; an effect the other way counts as inactive or inconclusive.

COc1ccc(CC(=O)Nc2ccc3c(c2)C(=O)N(CCC(=O)O)C3=O)cc1	none (no result: NPSR antag)
C/C=C/C=C/C(=O)N1CC2(CC(c3cccc(NC(=O)CCCCC)c3)=NO2)C[C@H]1C(N)=O (stereo partly drawn)	PKM2 activator 7.94µM
CCOc1ccc(CCNC(=O)CCC(=O)N2CCSc3ccccc32)cc1OCC	none (no result: NPSR antag)
COc1ccc(-c2cc(N3CCCC3)n3ncnc3n2)cc1	none
CNc1oc(-c2ccccc2)nc1C#N	none
c1ccc(Nc2nc(-c3ccccn3)cs2)cc1	NPSR antag inconclusive
CCCCn1nnc(NC(=S)NC(=O)c2ccc(OCC)c([N+](=O)[O-])c2)n1	none (no result: NPSR antag)
O=C(CNC(=S)NC(=O)c1ccc(Cl)cc1)c1ccccc1	ClpP mod 28µM
CCN1C=C(Cc2ccc(F)cc2)C2=C(C1)C(c1ccc(F)cc1)C(C#N)=C(N)O2 (stereo not drawn)	NPSR antag 10µM
CC(C)Oc1ccc(C(=O)Nc2nnc(SCC(=O)N3CCOCC3)s2)cc1	none
Cn1c(=O)[nH]c(=O)c2c1nc(Br)n2C/C=N/NC(=O)c1ccccc1	none (no result: ClpP mod)
CN1CCN(c2cc(-c3ccccc3)nc3cc(-c4ccc(F)cc4)nn23)CC1	ClpP mod 22µM, NPSR antag inconclusive
Nc1c(S(=O)(=O)c2cccs2)c2nc3ccccc3nc2n1/N=C/c1cccc(O)c1	ClpP mod 2.82µM, NPSR antag 7.94µM
COc1ccc(-c2cc(-c3ccccc3)n3ncnc3n2)cc1	ClpP mod 31.6µM
Cc1c(C)n(Cc2ccccc2)c2ccc(C(=O)NCCc3ccccc3Cl)cc12	ClpP mod 16µM (no result: PKM2 activator, IL-2 act, NPSR antag)
O=C(Cc1ccccc1)N/N=C/c1cccc([N+](=O)[O-])c1	none (no result: ClpP mod)
C/C=C/C=C/C(=O)N1CC2(CC(c3cccc(NC(=O)/C=C/C)c3)=NO2)C[C@@H]1C(N)=O (stereo partly drawn)	PKM2 activator 8.91µM
CCN(CC)S(=O)(=O)c1ccc(C(=O)Nc2ccc(Cc3ccncc3)cc2)cc1	NPSR antag inconclusive (no result: ClpP mod)
COc1cccc(C(=O)c2sc(NC(C)C)nc2N)c1	none
COc1cccc(-c2ccc(C#N)c(OC(=O)c3c(Cl)cccc3Cl)n2)c1	ClpP mod 16µM
CC(=O)c1cccc(NS(=O)(=O)c2c(C)nc3sc(C)cn3c2=O)c1	none (no result: PKM2 activator, IL-2 act, NPSR antag)
COc1ccc(CCNC(=O)CCc2c(C)nc3cc(-c4ccc(Cl)cc4)nn3c2C)c(OC)c1	none (no result: PKM2 activator, IL-2 act, NPSR antag)
O=C(Nc1ncc2c(n1)-c1ccccc1OC2)c1ccc(Cl)cc1Cl	ClpP mod 35.5µM
Cc1ccc(OCC(=O)N(Cc2ccccc2)C(C)C)c([N+](=O)[O-])n1	ClpP mod 3.2µM
CSc1cccc(NC(=O)c2cc(S(=O)(=O)N3CCCCC3)c[nH]2)c1	none (no result: NPSR antag)
COc1ccc(NC(=O)COC(=O)CN2C(=O)C3CCCCC3C2=O)cc1 (stereo not drawn)	none (no result: PKM2 activator, NPSR antag)
COc1cc(OC)c(OC)cc1/C=N/NC(=O)CC1C(=O)NN=C1C (stereo not drawn)	ClpP mod 28µM
Cc1cc(Cl)ccc1-n1c(CCC(=O)O)ccc1-c1cccs1	none (no result: PKM2 activator, IL-2 act, NPSR antag)
CCN1C(=O)[C@H]2[C@@H](c3ccc(-c4ccc5c(c4)OCO5)c(OC)c3)N[C@@](Cc3ccccc3)(C(=O)OC)[C@H]2C1=O	none (no result: PKM2 activator, NPSR antag)
Cn1nc(-c2ccccn2)nc2c(=O)n(C)c(=O)nc1-2	NPSR antag 2.5µM
O=C1c2ccccc2NC(c2cccnc2)N1c1ccccc1F (stereo not drawn)	ClpP mod 11µM
CC1(C)NC(=O)N(CC(O)CN2CCCC2)C1=O (stereo not drawn)	none
COc1ccc2[nH]cc(CCNC(=O)Cc3ccc(Cl)cc3)c2c1	none (no result: ClpP mod, PKM2 activator, NPSR antag)
CCOc1ccc(NC(=O)CN(C)C(=O)Cc2n[nH]c(=O)c3ccccc23)cc1OCC	none (no result: PKM2 activator, NPSR antag)
COc1ccc(C2C3=C(CCCC3=O)Nc3ccc4ncccc4c32)cc1OC (stereo not drawn)	ClpP mod 6.31µM
CC(C)CCNC(=O)c1cnc2sc(N3CCCCCC3)nn2c1=O	ClpP mod 12.6µM (no result: PKM2 activator, IL-2 act, NPSR antag)
O=C1N=C(N2CCOCC2)SC1=C1CCCCC1	none
Cc1occc1C(=O)NNC(=S)NC(=O)COc1ccc(Cl)cc1Cl	none (no result: NPSR antag)
Cc1ccc(S(=O)(=O)N2CCN(c3ncnc4scc(-c5ccc(F)cc5)c34)CC2)cc1	none (no result: ClpP mod, PKM2 activator, NPSR antag)
CCc1cccc(CC)c1NC(=O)CCS(=O)(=O)c1ccc2c(c1)CCN2C(C)=O	none (no result: PKM2 activator, IL-2 act, NPSR antag)
COc1cccc(N(CC(=O)NCCN2CCOCC2)S(=O)(=O)c2ccccc2)c1	ClpP mod 17.8µM (no result: PKM2 activator, NPSR antag)
Cc1ccc2c(c1)-c1ccccc1S(=O)(=O)N2	ClpP mod 28µM
CC1CCCN(C(=O)CCS(=O)(=O)c2ccc3c(c2)n(C)c(=O)c(=O)n3C)C1 (stereo not drawn)	ClpP mod inconclusive (no result: NPSR antag)
COc1ccc(-c2cc(C#N)nc(Oc3ccc(Cl)cc3)n2)cc1	ClpP mod 7.94µM
COc1ccc(/C=N/n2c(N)c(S(=O)(=O)c3cccs3)c3nc4ccccc4nc32)cc1OC	ClpP mod 12.6µM
Clc1nnc2ccc(-c3ccccc3)nn12	ClpP mod 25.1µM
Cc1ccc(S(=O)(=O)N2CCCCC2)cc1NC(=O)c1cncc(Br)c1	ClpP mod 11µM (no result: PKM2 activator, NPSR antag)
Oc1ccc(Nc2nc3ccccc3nc2Nc2ccc(O)cc2)cc1	ClpP mod 32µM, NPSR antag 10µM
O=C(O)CN1C(=O)C2C3CC(C2C1=O)C1C(c2ccc(Cl)cc2)c2sc(=O)[nH]c2SC31 (stereo not drawn)	none
CC(C)C(=O)Nc1ccc2c(c1)C(=O)N(CCC(=O)O)C2=O	ClpP mod 28µM
O=c1c2oc3ccccc3c2[nH]c(=S)n1-c1ccc(F)cc1	NPSR antag 10µM (no result: ClpP mod)
COc1ccc(C(=O)c2sc(NC(C)C)nc2N)cc1OC	ClpP mod 25.1µM
COc1ccc(-c2nc(C#N)c(NCc3cccnc3)o2)cc1OC	ClpP mod 28µM
O=C(O)c1cccnc1Sc1ccc(Br)cc1	none (no result: ClpP mod, NPSR antag)
CCOc1ccc(CNC(=O)c2cnc3sc(N4CCOCC4)nn3c2=O)cc1OC	ClpP mod 28.2µM (no result: PKM2 activator, IL-2 act, NPSR antag)
Cc1ccc(NC(=O)c2ccco2)c(NC(=O)c2ccccc2)c1	none (no result: ClpP mod, PKM2 activator, NPSR antag)
Cc1ccc(Nc2c(-c3ccccn3)nc3ccc(C)cn23)cc1	NPSR antag 10µM
O=C(Cn1cnc2ccccc2c1=O)N1CCN(Cc2ccccc2)CC1	ClpP mod 20µM
Cn1cccc1/C=C1\SC(=O)N(c2ccc(O)cc2)C1=O	IL-2 act 51
CCCCc1c(CCC)c(=N)c2ccccc2n1C	ClpP mod 15.8µM
CCOC(=O)c1[nH]c2ccc(F)cc2c1NC(=O)CN1CCN(C/C=C/c2ccccc2)CC1	ClpP mod inconclusive, NPSR antag inconclusive
Cc1cc(C)c2cc(C(O)c3nnnn3Cc3ccccc3)c(=O)[nH]c2c1 (stereo not drawn)	ClpP mod inconclusive, PKM2 activator 13µM
O=C(/C(N=Nc1cccc([N+](=O)[O-])c1)=C(/O)c1ccc(Br)cc1)C(F)(F)F	NPSR antag 6.3µM (no result: ClpP mod, IL-2 act)
COc1ccc(N2CCN(C(=O)CSc3ncccc3-c3nc4ccccc4[nH]3)CC2)cc1	ClpP mod 25µM
Cc1cc2n(n1)C(c1cccs1)Nc1ccccc1-2 (stereo not drawn)	ClpP mod 20µM
O=[N+]([O-])c1ccc(NN=Cc2cccc3ccccc23)nc1	IL-2 act 58.5 (no result: ClpP mod, PKM2 activator, NPSR antag)
CCOC(=O)c1c(NC=O)sc2c1CCC2	none
